Screening results from PubChem.
M1 antag: blocks human M1 muscarinic receptor; P11229; CHO-K1 hM1, Fluo-8 calcium fluorescence, ACh EC80 antagonist; inhibition, % at 3 µM; 1.3% of 360,000 active;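 active = percent inhibition above its own plate's cutoff, namely the mean of that plate's compound wells plus 3 SD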;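 also: peak over basal fluorescence ratio during 140 s after agonist addition; 0% = ACh EC80 plus DMSO and 100% = DMSO alone without agonist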
CHRM1 PAM: positive allosteric modulators of human M1 muscarinic receptor; CHO-K1 hM1, Fluo-8 calcium fluorescence, ACh EC20; 0% = ACh EC20, 100% = maximal ACh; AID 588819; activation, % at 3 µM; 0.088% of 360,000 active; P11229; in the data active = activation above about 19%, passing the limit was not always enough
Myeloid diff MLP: promotes myeloid progenitor differentiation | ER-HoxA9 myeloid progenitors, lysozyme-GFP differentiation, flow cytometry | calls only at 10 µM | 1% of 360,000 active | AID 624256;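 active = normalized GFP-positive differentiation at or above the plate's own cutoff, the solvent-only control mean plus 3 SD; inconclusive = no clear call, values can overlap the other calls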;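 also: cells exposed to compound for four days before flow analysis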
SKN-1 inh: inhibitors of C. elegans SKN-1; C. elegans VP596 Pgst-4::GFP/RFP ratio, acrylamide-induced, 24 h; inhibition, % at 21.8 µM; 0.49% of 360,000 active; AID 624304;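 active = interference check ratio from 0.5 to 1.5 plus GFP to RFP signal ratio inhibition reaching or exceeding a fixed threshold, cut at about 30% in these data, passing the limit was not always enough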
ATG4B inhibitor: ATG4B (human) cysteine protease inhibition | AID 504462 | inhibition, % at 8.33 µM | Q9Y4P1 | ATG4B cleavage of LC3-PLA2, NBD-HPC fluorescence, 1 h | 0.51% of 340,000 active; in the data active = inhibition above about 40%
Target sequence (Q9Y4P1 whole entry, looked up): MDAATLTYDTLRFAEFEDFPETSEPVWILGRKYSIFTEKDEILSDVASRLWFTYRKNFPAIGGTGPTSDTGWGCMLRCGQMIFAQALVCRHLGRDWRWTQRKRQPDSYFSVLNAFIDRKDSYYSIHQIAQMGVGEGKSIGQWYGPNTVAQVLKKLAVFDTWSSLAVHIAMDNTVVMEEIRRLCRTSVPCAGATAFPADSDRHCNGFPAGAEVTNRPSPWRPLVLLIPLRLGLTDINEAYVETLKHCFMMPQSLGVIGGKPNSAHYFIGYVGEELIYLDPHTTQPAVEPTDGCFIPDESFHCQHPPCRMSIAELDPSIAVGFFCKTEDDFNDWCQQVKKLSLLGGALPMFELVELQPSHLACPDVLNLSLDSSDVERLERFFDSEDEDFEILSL
CHRM1 agonist: human M1 muscarinic receptor agonism | activation, % at 3 µM | 0.33% of 360,000 active | CHO-K1 hM1, Fluo-8 calcium fluorescence, agonist mode; 0% DMSO, 100% acetylcholine EC100 | P11229;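 active = activation above the run's mean compound activation plus 3 SD, cut at about 16% in these data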;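 also: peak over basal fluorescence ratio within a 140 s kinetic read after compound addition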
* marks the source's active call; other numbers are inactive results; i = inactive; ? = inconclusive; . = no result shown; + = active, no number. Most compounds without a hit are left out; they make up all but 3.5% or so of the library.

SMILES	M1 antag	CHRM1 PAM	Myeloid diff MLP	SKN-1 inh	ATG4B inhibitor	CHRM1 agonist
CCOC(=O)C1CCN(S(=O)(=O)c2ccc(Cl)nc2)CC1	28.1*	-8.7	i	-8.0	-1.8	-4.1
CN(C)c1ncnc2c1ncn2[C@H]1CN(Cc2ccc(Cl)cc2)C[C@@H](CO)O1	-1.2	-0.1	i	9.5	.	-0.5
C=CCc1cc(Cl)ccc1OCCCNC(C)CC (stereo not given)	24.3*	-22.4	i	10.5	0.4	-7.3
COc1ccc(CC(=O)Nc2cc(S(=O)(=O)N3CCOCC3)ccc2N2CCCC2)cc1	-13.6	8.2	i	2.7	.	-2.0
CCN(CC)c1ccc(C(=C2C=CC(=[N+](CC)CC)C=C2)c2ccccc2)cc1	96.9*	-33.7	?	-54.4	8.8	25.7*
NS(=O)(=O)c1ccc(CCNC(=O)CCCn2ncn3c(cc4occc43)c2=O)cc1	-6.7	2.2	i	-6.6	4.8	-1.5
CN(Cc1cnn(C)c1)C(=O)C1CCC(=O)N(Cc2ccc(Cl)cc2)C1 (stereo not given)	-13.5	5.4	i	2.3	-2.1	-0.6
N#C/C(=C\c1ccc(N2CCOCC2)o1)C(=O)Nc1ccc(O)cc1	9.4	-5.5	+	8.5	-10.0	9.5
Cc1c(Cl)cccc1NC(=S)N/N=C/c1ccccc1Cl	.	.	.	.	-5.4	.
O=C(O)c1cc(-c2ccc(-c3ccc(F)cc3)o2)nc2ccccc12	-11.1	13.6	i	5.4	0.8	-1.6
c1ccc2sc(-c3ccncc3)nc2c1	-20.5	12.0	i	38.6*	21.9	-4.6
CCOC(=O)c1sc2nc(OCc3cccnc3)cc(C)c2c1N	.	.	i	5.7	.	.
O=C(Nc1ccccc1)Nc1ccc2snnc2c1	19.6	-9.0	i	10.9	-9.7	8.9
CC(C)(C)c1ccc(OCCC(=O)OCC(=O)N2c3ccccc3NC(=O)C2(C)C)cc1	34.2*	-12.8	i	15.6	-10.2	1.8
CCNC(=O)C1(C)CCCN1C(=O)c1ccc(C#N)cc1 (stereo not given)	-4.3	3.3	i	63.3*	.	-0.8
Cc1ccccc1OCC(=O)NCCCNC(=O)c1ccncc1	-22.2	28.4*	i	-11.5	-4.5	3.0
COc1ccc(-c2csc(Nc3ccc(S(=O)(=O)Nc4cc(C)on4)cc3)n2)cc1C	46.2*	-3.5	i	2.1	4.7	-4.9
Cc1cc[n+](CC(=O)c2cc3ccccc3oc2=O)cc1	59.4*	-22.9	i	-3.6	-4.5	-8.4
COc1ccccc1Nc1nc(Cl)c(C=O)s1	23.3	-1.6	+	7.5	-6.3	-3.3
O=C(Nc1ccc(F)c(F)c1)c1ccc(-n2cncn2)c([N+](=O)[O-])c1	-7.7	14.5	i	-25.3	-7.7	4.5
CCC(CC)C(=O)Nc1cccc(C(=O)Nc2ccc(OC)cc2[N+](=O)[O-])c1	19.0	-4.3	i	-1.5	-7.4	22.6*
CCCN(Cc1ccc(N(CC)CC)cc1)CC1CC1	51.6*	-32.3	i	9.1	3.0	-15.2
CCN(CC)c1ccc(/C=N/n2c(-c3ccccc3Br)n[nH]c2=S)cc1	81.1*	-25.7	i	16.3	4.7	-7.4
CCOc1ccc(-c2c(C(=O)N/N=C/c3cccs3)nnn2-c2nonc2N)cc1	3.1	3.0	i	-4.6	-2.4	11.4
CCOC(=O)N1CCN(C2CC(=O)N(c3ccc(C)cc3)C2=O)CC1 (stereo not given)	-18.7	4.8	i	-0.5	2.6	-0.9
SMILES	M1 antag	CHRM1 PAM	Myeloid diff MLP	SKN-1 inh	ATG4B inhibitor	CHRM1 agonist
Cc1ccc(NC(=O)COc2ccccc2[N+](=O)[O-])nc1	-8.1	18.3	i	5.0	-1.3	-15.1
Oc1ccc(-c2n[nH]c(C(F)(F)F)c2-c2ccccc2)c(O)c1	41.5*	-24.0	i	21.1	9.9	-3.0
Brc1ccc(-c2nnc(-c3ccco3)o2)cc1	-11.8	7.4	i	80.5*	-4.0	-3.8
COc1ccc(C2(c3ccc(OC)cc3)NC(=O)N(CC(=O)NC3CCS(=O)(=O)C3)C2=O)cc1 (stereo not given)	-6.2	5.8	i	40.3*	-4.0	-2.4
O=C(Nc1ccccc1-c1ccccc1)NC1CCN(CC(=O)N2CCOCC2)CC1	35.2*	-16.5	i	1.5	1.3	-5.7
CCCN(Cc1ccc(N(C)C)cc1)CC1CC1	-0.8	-11.3	i	2.4	-7.0	-6.1
COc1ccc(CCNC(=O)CSc2ccc(Br)cc2)cc1OC	-1.3	3.8	i	5.9	-7.3	-3.7
OCCOc1ccc(CN2CCCC(N3CCN(c4ccc(F)cc4)CC3)C2)cc1 (stereo not given)	1.9	-1.0	i	-0.1	2.0	-10.0
Cc1c(/C=N\NC(=O)c2cccc(F)c2)cnn1C	-6.7	8.6	i	9.3	-7.5	-3.0
CC(OC(=O)C1=NN(c2ccccc2)C(=O)CC1)C(=O)NC1CCCCC1C (stereo not given)	-10.8	10.4	i	4.1	-2.9	-5.0
COc1ccc(N2C(=O)[C@H]3CCC=C[C@H]3[C@@H]2c2ccccc2Br)cc1	47.4*	-26.6	i	12.8	8.5	-7.9
O=Cc1ccccc1-c1cn(CCCOCc2ccccc2)nn1	-0.3	-2.3	i	20.4	28.9	-3.8
O=c1c2cc(N3CCOCC3)ccc2[nH]c(=S)n1CCN1CCCC1	2.0	2.3	i	-7.8	-3.5	-6.0
O=C(c1cc(COc2ccc(F)cc2Cl)on1)N1CCCCCC1	2.5	-5.5	i	38.2*	31.8	-4.6
Cc1cccc(N2C(=O)C(O)=C(C(=O)c3cccs3)C2c2ccc(C(C)C)cc2)n1 (stereo not given)	-1.8	1.7	i	10.2	4.0	21.1*
Cn1c(=O)c(C(=O)NNC(=O)c2cccc(Cl)c2)c(O)c2ccccc21	2.4	-0.4	i	-2.2	2.8	-1.6
CCSc1nsc(NC(=O)Nc2cccc(OC)c2)n1	26.9*	-13.9	i	12.2	3.2	3.8
Cc1csc(NC(=O)C(C)Oc2ccc(Cl)cc2C)n1 (stereo not given)	-1.8	0.9	i	-2.6	-47.2	-6.2
COc1ccc(N2CCN(C(=O)C(=O)c3cn(CC(=O)N4CCOCC4)c4ccccc34)CC2)cc1	-10.1	7.7	i	-5.0	-4.9	-3.0
CCCCOC(=O)c1ccc(NC(=O)/C=C/c2cccs2)cc1	-3.1	0.4	i	37.4*	9.4	-4.6
CCN(CCCNC(=O)CC(C(=O)N1CCc2ccccc21)n1ccnc1)c1cccc(C)c1 (stereo not given)	-9.1	4.4	i	38.2*	3.6	-8.8
